Data: PubChem BioAssay (Tox21)
Unmarked numbers belong to inactive results. Inconclusive results are not listed. Active and inactive are the calls of the source. The call rests on the fitted dose curve.

Test system: not listed separately
Assay: Nuclear factor erythroid 2-related factor 2/antioxidant responsive element (Nrf2/ARE) small molecule agonists: luciferase reporter gene qHTS assay in human keratinocytes (AID 1919969); further: potency means the concentration at half of the fitted maximal effect
Settings: KeratinoSens HaCaT ARE-luciferase, luminescence, 24 h; series mostly up to 92.4 µM; activity, positive = activation: at the top concentration
Further: nearly all actives have a fitted effect of over 35% in size.
On the % scale 0 is the no-effect control and ±100 the full control effect.

Which “activity, positive = activation” value does the source give for `NCCC(O)(P(=O)(O)O)P(=O)(O)O` here?
The value was -1.07% [at 42.5 µM].

With `CO[Si](OC)(OC)c1ccccc1` as the compound, how does the “activity, positive = activation” value read?
Its value is -11.2%.

For `O=C(c1ccc(Cl)cc1)c1ccc(Cl)cc1`, which “activity, positive = activation” value is on record?
The value was 4.09%.

For `CC[C@H]1CN2CCc3cc(OC)c(OC)cc3[C@@H]2C[C@@H]1C[C@H]1NCCc2cc(OC)c(OC)cc21`, which Potency is on record?
The Potency was “inactive”.

With `CC(C)c1cccc(O)c1` as the compound, how does the “activity, positive = activation” value read?
The value was -10.7%.

With `CC(C)CC=O` as the compound, how does the “activity, positive = activation” value read?
The value was -3.94%.

Which “activity, positive = activation” value does the source give for `COc1cccc(OC)c1C(=O)N[C@@H]1C(=O)N2[C@@H]1SC(C)(C)[C@@H]2C(=O)O` here?
The value was 1.29% [at 42.5 µM].

For `O=P(OC(CCl)CCl)(OC(CCl)CCl)OC(CCl)CCl`, which Potency is on record?
The Potency was “inactive”.

Which “activity, positive = activation” value does the source give for `CC/C=C\CC1=C(C)CCC1=O` here?
The value was 6.22%.

With `CCC(C)S` (configuration not stated) as the compound, how does the activity, positive = activation read?
The activity, positive = activation was -3.8% [at 3.27 µM].

Which Potency does the source give for `c1ccc2c(c1)CCc1ccccc1N2` here?
Its Potency is 61.4 µM (active).

Which “activity, positive = activation” value does the source give for `CCCCOC(=O)C(C)OC(=O)CCC` (configuration not stated) here?
The value was -2.17%.

With `CCCC=O` as the compound, how does the “activity, positive = activation” value read?
The value was -4.13%.

Target: Gonadotropin-releasing hormone receptor (Homo sapiens) (UniProt P30968)
Assay: Human gonadotropin-releasing hormone receptor (GnRHR) small molecule agonists, calcium flux assay in GnRHR-HEK293 cells (AID 1920063)
Settings: calcium flux fluorescence, agonist mode; series mostly up to 57.6 µM; activity change: at the top concentration
Method in brief: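 Calcium-dye fluorescence, Ex/Em=480/540, recorded every 1 sec over 3 min after compound addition to GnRHR-HEK293 cells. Cells had been seeded 18 hours earlier and dye-loaded for 1 hour at 37 C. Fifteen concentrations, triplicates.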

Sequence of Gonadotropin-releasing hormone receptor (Homo sapiens) (P30968 whole entry, looked up): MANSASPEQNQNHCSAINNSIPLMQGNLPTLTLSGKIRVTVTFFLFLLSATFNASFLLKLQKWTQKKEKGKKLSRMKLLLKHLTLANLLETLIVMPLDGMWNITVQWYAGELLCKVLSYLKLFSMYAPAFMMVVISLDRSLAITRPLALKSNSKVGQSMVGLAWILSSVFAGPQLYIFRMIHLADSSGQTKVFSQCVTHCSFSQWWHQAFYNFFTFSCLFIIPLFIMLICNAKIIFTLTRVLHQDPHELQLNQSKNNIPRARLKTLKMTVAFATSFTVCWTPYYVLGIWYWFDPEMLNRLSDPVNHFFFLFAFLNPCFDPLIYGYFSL

Which “activity change” value does the source give for `CC(C)COC(=O)c1ccc(N)cc1` here?
The value was -0.659% [at 26.4 µM, active compounds read high].

Which “activity change” value does the source give for `CCCc1cc(C(N)=S)ccn1` here?
Its value is -0.405% [at 26.4 µM, active compounds read high].

For `CCCCCCCCCCCCCCO`, which Potency is on record?
The Potency was “inactive”.

With `CCO/C([O-])=N/c1c[n+](N2CCOCC2)no1` as the compound, how does the “activity change” value read?
The value was -0.247% [at 26.4 µM, active compounds read high].

With `O=C(O)c1ccco1` as the compound, how does the “activity change” value read?
The value was -1.04%.

Which “activity change” value does the source give for `CSc1cnccn1` here?
The value was 0.676%.

With `CCCCCCCOC(C)=O` as the compound, how does the “activity change” value read?
Its value is -0.0483%.

With `CCc1cnc(C(=O)O)c(C(=O)O)c1` as the compound, how does the “activity change” value read?
The value was 0.384%.

With `NS(=O)(=O)c1ccc(NC(=O)CCC(=O)O)cc1` as the compound, how does the “activity change” value read?
Its value is -1.01% [at 26.4 µM, active compounds read high].

Which Potency does the source give for `COc1ccc(C(=O)CC(=O)c2ccc(C(C)(C)C)cc2)cc1` here?
Its Potency is “inactive”.

Which “activity change” value does the source give for `CCO[Si](OCC)(OCC)c1ccccc1` here?
The value was 0.631%.

Which “activity change” value does the source give for `CCC1COC(=O)O1` (configuration not stated) here?
The value was -0.263%.

With `CC(C)(C)c1ccc(CCC=O)cc1` as the compound, how does the “activity change” value read?
Its value is -0.405%.

Which “activity change” value does the source give for `FC(F)(F)c1cccc(Cl)c1` here?
The value was -0.646%.

For `Nc1ccc(NCCO)c([N+](=O)[O-])c1`, which “activity change” value is on record?
Its value is 0.888%.

Which Potency does the source give for `IC(I)I` here?
Its Potency is “inactive”.

With `Cc1cccc(Cl)c1` as the compound, how does the “activity change” value read?
Its value is -0.311%.

For `CC1=CCC(C(C)C)=CC1`, which “activity change” value is on record?
Its value is 1.21%.

With `CC1(C)C(C=C(Cl)Cl)C1C(=O)OCc1cccc(Oc2ccccc2)c1` (configuration not stated) as the compound, how does the Potency read?
The Potency was “inactive”.

With `CCCOCCOCCOCCO` as the compound, how does the “activity change” value read?
The value was -0.372%.

With `N=C(N)c1ccc2cc(OC(=O)c3ccc(N=C(N)N)cc3)ccc2c1` as the compound, how does the “activity change” value read?
The value was -0.315% [at 26.4 µM, active compounds read high].

Which “activity change” value does the source give for `O=[N+]([O-])c1ccc(F)cc1F` here?
The value was 1.01%.

For `CC(=O)N(c1onc(C)c1C)S(=O)(=O)c1ccc(N)cc1`, which “activity change” value is on record?
Its value is -0.0517% [at 26.4 µM, active compounds read high].

Which “activity change” value does the source give for `OC[C@H]1O[C@@H](O[C@H]2[C@H](O)[C@@H](O)[C@H](O)O[C@@H]2CO)[C@H](O)[C@@H](O)[C@H]1O` here?
Its value is 0.0019%.

For `c1ccc2c(c1)CCC2`, which “activity change” value is on record?
The value was 0.7%.

For `CN(C)c1ccc(/C=C/c2ccc([N+](=O)[O-])cc2)cc1`, which activity change is on record?
Its activity change is 5.74% [at 5.22 µM, active compounds read high].

With `NCCC(O)(P(=O)(O)O)P(=O)(O)O` as the compound, how does the “activity change” value read?
The value was 0.103% [at 26.4 µM, active compounds read high].

With `CO[Si](OC)(OC)c1ccccc1` as the compound, how does the “activity change” value read?
The value was 0.162%.

Which “activity change” value does the source give for `O=C(c1ccc(Cl)cc1)c1ccc(Cl)cc1` here?
Its value is -0.137%.

Which Potency does the source give for `CC[C@H]1CN2CCc3cc(OC)c(OC)cc3[C@@H]2C[C@@H]1C[C@H]1NCCc2cc(OC)c(OC)cc21` here?
The Potency was “inactive”.

With `CC(C)c1cccc(O)c1` as the compound, how does the “activity change” value read?
The value was -1.6%.

For `CC(C)CC=O`, which “activity change” value is on record?
Its value is -1.35%.

With `COc1cccc(OC)c1C(=O)N[C@@H]1C(=O)N2[C@@H]1SC(C)(C)[C@@H]2C(=O)O` as the compound, how does the “activity change” value read?
Its value is -0.166% [at 26.4 µM, active compounds read high].

Which “activity change” value does the source give for `O=P(OC(CCl)CCl)(OC(CCl)CCl)OC(CCl)CCl` here?
Its value is 19.8%.

For `CC/C=C\CC1=C(C)CCC1=O`, which “activity change” value is on record?
The value was -0.701%.

With `CCC(C)S` (configuration not stated) as the compound, how does the activity change read?
Its activity change is -0.606% [at 2.04 µM, active compounds read high].

With `c1ccc2c(c1)CCc1ccccc1N2` as the compound, how does the Potency read?
The Potency was “inactive”.

For `CCCCOC(=O)C(C)OC(=O)CCC` (configuration not stated), which “activity change” value is on record?
Its value is 0.188%.

Which “activity change” value does the source give for `CCCC=O` here?
Its value is 0.0275%.
